Measured values published in PubChem BioAssay (EPA / NIEHS).
Active and inactive are the calls of the source. Rule for the calls: active = hit-call score of the fitted dose curve at least 0.9, where 1 is the maximum; inactive = score below 0.9.

The compounds below were run on Apoptosis regulator Bcl-2 (Homo sapiens) (UniProt P10415) (assay: LTEA_HepaRG_BCL2: Life Technologies and Expression Analysis (LTEA) Assay for Bcl-2 gene using HepaRG (AID 2283475;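 note: BCL2 transcript by TaqMan qRT-PCR normalised to ACTB GAPDH and POLR2A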)). Conditions: mRNA level, 48 h; actives raise or lower the signal.
Apoptosis regulator Bcl-2 (Homo sapiens), sequence (P10415 whole entry, looked up): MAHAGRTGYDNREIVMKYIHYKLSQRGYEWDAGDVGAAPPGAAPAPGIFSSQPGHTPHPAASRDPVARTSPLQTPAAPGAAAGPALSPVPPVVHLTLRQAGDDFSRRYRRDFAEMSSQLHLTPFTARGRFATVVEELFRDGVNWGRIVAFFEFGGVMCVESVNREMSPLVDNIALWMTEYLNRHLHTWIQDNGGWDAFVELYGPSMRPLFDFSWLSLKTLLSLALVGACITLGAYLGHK
Protocol: LTEA_HepaRG is a cell based, multiplexed-readout assay that uses HepaRG, a human liver cell line, with measurements taken at 48 hours after chemical dosing on a 96-well plate.LTEA_HepaRG_BCL2 is one of 102 assay component(s) measured in the LTEA HepaRG cell culture assay. It is a marker of Cell proliferation, survival, death.Data from the assay component LTEA_HepaRG_BCL2 was analyzed into 1 endpoint. This assay endpoint, LTEA_HepaRG_BCL2, was analyzed with bidirectional fitting relative to DMSO as the negative control and baseline of activity. Using a type of inducible reporter, measures of mRNA induction for gain or loss-of-signal activity can be used to understand regulation of transcription factor activity. To generalize the intended target to other relatable targets, this assay endpoint is annotated to the cell cycle intended target family, where the subfamily is Cell proliferation, survival, death.
A total of 1060 chemcials from the ToxCast library were tested in eight-point concentration-response experiments. Cell culture and cytotoxicity assays were conducted at Thermo Fisher Scientific's Custom Services facility (Madison, WI). A single lot of human HepaRG cells (Thermo Fisher Scientific, Frederick, MD) was used for the cell culture experiments. 96-well format collagen type I coated plates of human HepaRG cells were prepared using established methods. Briefly, cryopreserved HepaRG cells were thawed, plated at a density of approximately 100,000 cells/well in HepaRG Thaw, Plate, and General Purpose media (HPRG770, Thermo Fisher Scientific), and incubated for 48 hours. 0.5% DMSO was selected as vehicle control to balance the requisite need of DMSO in HepaRG cultures to maintain differentiation (for example, baseline metabolism, proportions of hepatocytes vs. cholangiocytes), while enabling further hepatic receptor pathway activation (for example, PXR and CAR) in response to chemical exposure. 48 hours after plating, the culture medium was replaced with HepaRG Serum-Free Incudtion Media. Cells were exposed to each test chemical in duplicate and maintained in CO2 incubators for another 48 hours. Chemical plates were thawed to room temperature and 200x concentrations of treatment groups were prepared. 8-point conentration-reponse curves were made with the highest exposure at 100 uM, followed by half-log dilutions, all in 0.5% DMSO. Each test plate contained variouse controls, induction positive controls (1mM phenobarbital), cytotoxicity positive controls ([…] aflatoxin B1), vehicle controls (0.5% DMSO), and total lysis controls (0.5% DMSO). Cell morphology images were taken using an Essen IncuCyte FLR automated microscope, with six 96-well plates imaged in about 24 minutes. Images were captured and exported and JPEG files. Spent culture media was transfered to black-well plates for the LDH assay, and remaining media was sorted at -80 C for later use. Cells were treated with RLT buffer and frozen until shipped for gene expression analysis. Total RNA was isolated from the cell suspension in 75 uL of Buffer RLT (Qiagen, Germantown, MD 20874) by Quintiles/Expression Analysis (Durham, NC) using a custom isolation procedure. Total RNA from each plate well was transferred to a preamplification plate. Fluidigm's 96.96 Dynamic ArrayTM (Fluidigm, Amsterdam, the Netherlands) technology was used for gene expression analyses by quantitative reverse transcription polymerase chain reaction (qRT-PCR, performed by Quintiles/Expression Analysis, Durham, NC)89. Standard TaqManTM Assays (Applied Biosystems/ThermoFisher Scientific, Foster City, CA) were used to assess the expression of 93 genes selected based on their selectivity and sensitivity to important hepatic receptors known to be modulated by environmental chemicals; importance in human hepatocyte functionality; and hepatotoxicity. […]

Row | SMILES | outcome | AC50
1 | CNC(=O)Oc1cccc2c1OC(C)(C)C2 | inactive | 
2 | CC(C)(OOC(C)(C)c1ccccc1)c1ccccc1 | inactive | 
3 | C[C@]12C=CC3=C4CCC(=O)C=C4CC[C@H]3[C@@H]1CC[C@@H]2O |  | 14.8 µM (active)
4 | C1=Cc2cccc3cccc1c23 | inactive | 
5 | ClCCOCCCl | inactive | 
6 | N#CC(Br)(Br)C(N)=O | inactive | 
7 | Nc1ccc(Cl)cc1N |  | 28.8 µM (active)
8 | c1ccc(NNc2ccccc2)cc1 | inactive | 
9 | Cn1cc(-c2ccccc2)c(=O)c(-c2cccc(C(F)(F)F)c2)c1 | inactive | 
10 | [Cl-].[Cl-].[Hg+2] | inactive | 
11 | CCCCCCCCn1sccc1=O | inactive | 
12 | COC(=O)c1ccccc1N | inactive | 
13 | CCCCCCCCOC(=O)c1ccc(C(=O)OCCCCCCCC)c(C(=O)OCCCCCCCC)c1 | inactive | 
14 | O=Cc1ccco1 | inactive | 
15 | OCCCBr | inactive | 
16 | C=CCc1ccc2c(c1)OCO2 | inactive | 
17 | CC(C)COC(=O)c1ccccc1C(=O)OCC(C)C | inactive | 
18 | Cc1ccc(N=C=O)cc1N=C=O |  | 23.6 µM (active)
19 | Oc1ccccc1Cl | inactive | 
20 | CCCSC(=O)N(CCC)CCC | inactive | 

Row | SMILES | outcome | AC50
21 | O=[N+]([O-])c1ccc(Oc2ccc(Cl)cc2Cl)cc1 | inactive | 
22 | O=C(O)C1C2CCC(O2)C1C(=O)O (stereo not given) | inactive | 
23 | O=C1CCCO1 | inactive | 
24 | CCCCCCCCCCCCCN1CC(C)OC(C)C1 (stereo not given) | inactive | 
25 | c1ccc(C2CO2)cc1 (stereo not given) | inactive | 
26 | Oc1ccc2ccc3cccc4ccc1c2c34 | inactive | 
27 | CCCCCOC(=O)c1ccccc1C(=O)OCCCCC | inactive | 
28 | CCC12COCN1COC2 | inactive | 
29 | CC(C)(C)C(O)(CCc1ccc(Cl)cc1)Cn1cncn1 (stereo not given) |  | 79 µM (active)
30 | CN(C)c1ccccc1 | inactive | 
31 | COc1cc(C=O)cc2c1[C@H](COC(N)=O)[C@]1(OC(C)=O)ON2C[C@H]2[C@@H]1N2C(C)=O | inactive | 
32 | [O-][Cl+]O | inactive | 
33 | Nc1ccc([N+](=O)[O-])cc1 | inactive | 
34 | O=C(Nc1ccccc1)c1ccccc1I | inactive | 
35 | COP(=S)(OC)SCN1C(=O)c2ccccc2C1=O | inactive | 
36 | c1ccc2c(c1)oc1ccccc12 | inactive | 
37 | CN(C)C(=O)Nc1ccc(Cl)cc1 | inactive | 
38 | CCCCOC(=O)c1ccccc1C(=O)OCc1ccccc1 | inactive | 
39 | CCC[CH2][Sn]([Cl])([CH2]CCC)[CH2]CCC |  | 3.08 µM (active)
40 | ClC1=C(Cl)C2(Cl)C3C(Cl)C=CC3C1(Cl)C2(Cl)Cl (stereo not given) | inactive | 
